# Experimental data as given in PubChem BioAssay (Tox21).
# “And” between values parts separate entries of the source, which are not always exact repeats. Equal entries are not always repeated. Results filed as inconclusive are left out. Where a call stands in place of a potency, no number is given. Unmarked numbers belong to inactive results. The source made the active and inactive calls. The call rests on the fitted dose curve; in most records, active means well fitted curve in the direction sought with a large enough effect in the repeat runs; inconclusive means weak or mixed curves; inactive means no such curve, though single readings can be large; an effect the other way counts as inactive or inconclusive.
# Biological target: Nuclear receptor subfamily 1 group I member 2 (Homo sapiens) (UniProt O75469)
# Sequence (O75469 whole entry, looked up): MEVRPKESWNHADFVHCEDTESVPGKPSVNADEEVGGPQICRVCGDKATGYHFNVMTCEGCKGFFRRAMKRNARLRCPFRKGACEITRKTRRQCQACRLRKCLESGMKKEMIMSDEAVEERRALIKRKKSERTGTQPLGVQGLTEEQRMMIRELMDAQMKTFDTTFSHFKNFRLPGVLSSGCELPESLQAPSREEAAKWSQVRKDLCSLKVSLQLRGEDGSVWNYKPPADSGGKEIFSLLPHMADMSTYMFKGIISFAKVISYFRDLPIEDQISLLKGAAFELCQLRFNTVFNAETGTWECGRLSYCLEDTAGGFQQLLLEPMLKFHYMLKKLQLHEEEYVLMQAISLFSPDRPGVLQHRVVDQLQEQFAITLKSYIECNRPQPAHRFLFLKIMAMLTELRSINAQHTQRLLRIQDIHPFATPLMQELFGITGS
# Assay: Human pregnane X receptor (PXR) small molecule agonists, qHTS assay (AID 1346982); further: nearly all actives have a fitted effect of over 35% in size; further: potency means the concentration at half of the fitted maximal effect
# Conditions: PXR-Luc HepG2, CYP3A4 luciferase reporter, 24 h; series mostly up to 92.4 µM
# Outline: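 Tox21 qHTS; PXR-Luc HepG2; compounds pinned from DMSO; 24 hr, 37 C; ONE-Glo luciferase detection, 30 min room temperature.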
Structure (SMILES),Potency,activation
CC(C)CCOCCC(C)C,inactive,–
c1cc[nH]c1,inactive,–
CC(=O)C=O,inactive,–
CC(=O)OC(OC(C)=O)c1ccc([N+](=O)[O-])o1,24.8 µM (active),–
Cc1cc(C)c(C=O)c(C)c1,43.3 µM (active),–
Cn1cccc1,inactive,–
COc1cccc(OC)c1O,inactive,–
c1cc(OCC2CO2)cc(OCC2CO2)c1 (configuration not stated),21.5 µM (active),–
CCCCCCCCCCCCCC[n+]1ccccc1,8.63 µM (active),–
CCN(CC)CCNc1ccc(CO)c2sc3ccccc3c(=O)c12,inactive,–
CCCCCCC(C)OC(=O)COc1nc(F)c(Cl)c(N)c1Cl (configuration not stated),inactive,–
CC1(C)C(=O)N(Br)C(=O)N1Br,inactive,–
CSc1ccc2c(c1)N(CCC1CCCCN1C)c1ccccc1S2 (configuration not stated),9.65 µM (active) and 5.96 µM (active),–
CCCCCCCCCCCCCc1ccccc1,inactive,–
Oc1cc2ccccc2cc1O,inactive,–
CCN(CC)c1cccc(C)c1,inactive,–
CC[N+](CC)(CC)Cc1ccccc1,inactive,–

Structure (SMILES),Potency,activation
CC(=O)c1ccccc1N,inactive,–
C#CC(O)CCC (configuration not stated),inactive,–
CCO[Si](C)(C)OCC,inactive,–
COC(=O)[C@]1(C)CCC[C@@]2(C)[C@H]1CC=C1C=C(C(C)C)CC[C@@H]12,17.2 µM (active),–
CCCCCCCCCCCCOC(=O)c1cc(O)c(O)c(O)c1,24.2 µM (active) and 21.7 µM (active),–
COC(=O)CC#N,inactive,–
O=C=NCc1cccc(CN=C=O)c1,–,2.53% [at 19 µM]
CCOC(=O)COc1ccc(C)cc1,inactive,–
[O]=[Zr],inactive,–
Cn1cnc2ncnc(N)c21,inactive,–
CCCCCCCC/C=C\CCCCCCCC(=O)OCCOC(=O)CCCCCCC/C=C\CCCCCCCC,71.2 µM (active),–
C=CC(=O)OCCN(CC)CC,inactive,–
OCCN1CN(CCO)CN(CCO)C1,inactive,–
Cc1ccc(O)cn1,inactive,–
CCCC(O)C(O)CO (configuration not stated),inactive,–
C/C=C/c1ccc(OC)c(OC)c1,inactive,–

# Biological target: Nuclear receptor subfamily 1 group I member 2 (Rattus norvegicus) (UniProt Q9R1A7)
# Sequence (Q9R1A7 whole entry, looked up): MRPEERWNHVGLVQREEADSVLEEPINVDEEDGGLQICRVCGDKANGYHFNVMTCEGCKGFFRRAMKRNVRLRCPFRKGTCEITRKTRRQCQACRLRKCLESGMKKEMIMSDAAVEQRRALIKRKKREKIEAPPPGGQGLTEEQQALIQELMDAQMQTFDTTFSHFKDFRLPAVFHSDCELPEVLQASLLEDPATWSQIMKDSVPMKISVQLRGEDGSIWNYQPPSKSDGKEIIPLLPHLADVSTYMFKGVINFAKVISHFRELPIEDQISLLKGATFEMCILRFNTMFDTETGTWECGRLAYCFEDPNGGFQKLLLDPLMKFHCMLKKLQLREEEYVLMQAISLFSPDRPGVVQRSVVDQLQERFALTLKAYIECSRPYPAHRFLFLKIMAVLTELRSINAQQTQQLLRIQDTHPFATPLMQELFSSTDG
# Assay: Rat pregnane X receptor (rPXR) activation by small molecules, qHTS assay (AID 1346983); further: nearly all actives have a fitted effect of over 20% in size
# Conditions: rPXR luciferase reporter cells, One-Glo luminescence, 24 h; max activation: active compounds read high
# Outline: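 Cell-based rPXR luciferase reporter assay, 2,000 cells per well, rested 5hr at 37 C before compound addition in DMSO, then 24 hr at 37 C. One-Glo reagent was added and luminescence read after 30 min at room temperature.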
row,Structure (SMILES),max activation [%]
1,C/C=C/C=N/NC(=O)c1ccncc1,-3.54
2,CN1[C@@H]2CC[C@H]1CC(OC(=O)C(CO)c1ccccc1)C2 (some centres not stated),-0.936
3,NCCCC(O)(P(=O)(O)O)P(=O)(O)O,-1.25

# Biological target: Cytochrome P450 2C19 (Homo sapiens) (UniProt P33261)
# Sequence (P33261 whole entry, looked up): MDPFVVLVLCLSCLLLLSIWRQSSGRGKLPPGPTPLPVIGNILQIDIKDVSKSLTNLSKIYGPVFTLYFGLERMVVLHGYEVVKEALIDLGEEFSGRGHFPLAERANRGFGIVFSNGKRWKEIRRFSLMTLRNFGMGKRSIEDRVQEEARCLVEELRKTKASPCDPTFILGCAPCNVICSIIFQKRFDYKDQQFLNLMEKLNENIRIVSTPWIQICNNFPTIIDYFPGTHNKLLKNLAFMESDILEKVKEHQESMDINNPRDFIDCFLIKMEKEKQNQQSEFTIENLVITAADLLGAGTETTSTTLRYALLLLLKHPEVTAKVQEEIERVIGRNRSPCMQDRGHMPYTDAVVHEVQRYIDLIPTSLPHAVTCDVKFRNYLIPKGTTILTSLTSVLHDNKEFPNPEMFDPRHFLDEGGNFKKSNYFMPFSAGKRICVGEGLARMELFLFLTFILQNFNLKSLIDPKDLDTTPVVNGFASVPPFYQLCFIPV
# Assay: Cytochrome P450 Family 2 Subfamily C Member 19 (CYP2C19) small molecule antagonists: luciferase reporter qHTS assay (AID 1671197); further: nearly all actives have a fitted effect of over 65% in size; further: potency means the concentration at half of the fitted maximal effect
# Conditions: P450-Glo CYP2C19 enzyme, luciferin luminescence, 1 h; series mostly up to 115 µM
# Outline: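 CYP2C19 P450-Glo, 1536-well qHTS. Cpd + enzyme/proluciferin substrate 10 min RT; + NADPH regen, 37C 1 h; stop with luciferin detection reagent, 20 min RT, luminescence (RLU). Pos ctrl ketoconazole.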
row,Structure (SMILES),Potency
1,c1cc[nH]c1,inactive
2,CC(=O)C=O,inactive
3,CC(=O)OC(OC(C)=O)c1ccc([N+](=O)[O-])o1,16.2 µM (active)
4,Cn1cccc1,inactive
5,COc1cccc(OC)c1O,39.9 µM (active)
6,CCN(CC)CCNc1ccc(CO)c2sc3ccccc3c(=O)c12,inactive
7,CCCCCCC(C)OC(=O)COc1nc(F)c(Cl)c(N)c1Cl (configuration not stated),4.48 µM (active)
8,CC1(C)C(=O)N(Br)C(=O)N1Br,inactive
9,CSc1ccc2c(c1)N(CCC1CCCCN1C)c1ccccc1S2 (configuration not stated),17.8 µM (active) and 21.9 µM (active)
10,CCCCCCCCCCCCCc1ccccc1,inactive
11,Oc1cc2ccccc2cc1O,39.9 µM (active)
12,CCN(CC)c1cccc(C)c1,inactive
13,CC[N+](CC)(CC)Cc1ccccc1,inactive
14,CC(=O)c1ccccc1N,inactive
15,C#CC(O)CCC (configuration not stated),inactive
16,CCO[Si](C)(C)OCC,inactive
17,COC(=O)[C@]1(C)CCC[C@@]2(C)[C@H]1CC=C1C=C(C(C)C)CC[C@@H]12,28.3 µM (active)
18,CCCCCCCCCCCCOC(=O)c1cc(O)c(O)c(O)c1,25.1 µM (active) and 20 µM (active)
19,CCOC(=O)COc1ccc(C)cc1,inactive
20,Cn1cnc2ncnc(N)c21,inactive
21,CCCCCCCC/C=C\CCCCCCCC(=O)OCCOC(=O)CCCCCCC/C=C\CCCCCCCC,46.5 µM (active)
22,C=CC(=O)OCCN(CC)CC,inactive
23,Cc1ccc(O)cn1,inactive
24,CCCC(O)C(O)CO (configuration not stated),inactive
25,C/C=C/c1ccc(OC)c(OC)c1,71 µM (active)

# Biological target: Cytochrome P450 2C9 (Homo sapiens) (UniProt P11712)
# Sequence (P11712 whole entry, looked up): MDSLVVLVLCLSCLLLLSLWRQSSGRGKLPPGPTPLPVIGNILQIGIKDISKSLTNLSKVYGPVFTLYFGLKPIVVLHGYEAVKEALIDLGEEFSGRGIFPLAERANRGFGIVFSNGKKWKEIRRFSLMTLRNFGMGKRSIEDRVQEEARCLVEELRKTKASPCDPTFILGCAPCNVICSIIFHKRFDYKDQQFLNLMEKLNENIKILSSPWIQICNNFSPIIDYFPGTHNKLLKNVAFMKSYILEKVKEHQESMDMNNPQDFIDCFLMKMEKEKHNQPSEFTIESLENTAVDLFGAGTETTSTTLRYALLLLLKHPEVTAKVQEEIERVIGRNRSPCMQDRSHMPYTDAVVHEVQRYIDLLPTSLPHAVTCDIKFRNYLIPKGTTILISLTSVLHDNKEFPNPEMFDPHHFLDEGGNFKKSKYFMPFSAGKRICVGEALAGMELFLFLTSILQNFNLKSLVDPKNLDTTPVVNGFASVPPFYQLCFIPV
# Assay: Cytochrome P450 Family 2 Subfamily C Member 9 (CYP2C9) small molecule antagonists: luciferase reporter qHTS assay (AID 1671198); further: nearly all actives have a fitted effect of over 50% in size; further: potency means the concentration at half of the fitted maximal effect
# Conditions: P450-Glo CYP2C9 enzyme assay, luciferin luminescence; series mostly up to 115 µM
# Outline: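 CYP2C9 activity was measured with a P450-Glo proluciferin substrate. Enzyme–substrate mix was held with compound for 10 min at room temperature, then NADPH regeneration solution was added for 1 h at 37C. Luciferin product was read as luminescence.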
row,Structure (SMILES),Potency
1,CC(C)CCOCCC(C)C,inactive
2,c1cc[nH]c1,inactive
3,CC(=O)C=O,inactive
4,Cn1cccc1,inactive
5,COc1cccc(OC)c1O,35.6 µM (active)
6,c1cc(OCC2CO2)cc(OCC2CO2)c1 (configuration not stated),39.6 µM (active)
7,CCN(CC)CCNc1ccc(CO)c2sc3ccccc3c(=O)c12,inactive
8,CCCCCCC(C)OC(=O)COc1nc(F)c(Cl)c(N)c1Cl (configuration not stated),17.8 µM (active)
9,CSc1ccc2c(c1)N(CCC1CCCCN1C)c1ccccc1S2 (configuration not stated),70.7 µM (active)
10,CCCCCCCCCCCCCc1ccccc1,inactive
11,CCN(CC)c1cccc(C)c1,inactive
12,CC[N+](CC)(CC)Cc1ccccc1,inactive
13,CC(=O)c1ccccc1N,inactive
14,C#CC(O)CCC (configuration not stated),inactive
15,CCO[Si](C)(C)OCC,inactive
16,COC(=O)[C@]1(C)CCC[C@@]2(C)[C@H]1CC=C1C=C(C(C)C)CC[C@@H]12,31.7 µM (active)
17,CCCCCCCCCCCCOC(=O)c1cc(O)c(O)c(O)c1,9.99 µM (active) and 28.3 µM (active)
18,COC(=O)CC#N,inactive
19,O=C=NCc1cccc(CN=C=O)c1,6.74 µM (active)
20,Cn1cnc2ncnc(N)c21,inactive
21,CCCCCCCC/C=C\CCCCCCCC(=O)OCCOC(=O)CCCCCCC/C=C\CCCCCCCC,14.7 µM (active)
22,C=CC(=O)OCCN(CC)CC,inactive
23,OCCN1CN(CCO)CN(CCO)C1,inactive
24,Cc1ccc(O)cn1,inactive
25,CCCC(O)C(O)CO (configuration not stated),inactive
26,C/C=C/c1ccc(OC)c(OC)c1,35.6 µM (active)
